Where “and” joins values, the source holds several entries; their conditions need not be identical. Identical values can stand only once. Records with an inconclusive call do not appear. Calls of active or inactive are those of the source. Calls come from the whole dose curve; as a rule, active = well fitted curve in the direction sought with a large enough effect; inconclusive = small, poorly fitted or top-dose-only effect, or another doubt; inactive = no such curve, though single readings can be large; an effect the other way counts as inactive or inconclusive.

For assay [1], the target named is Calcium and integrin-binding protein 1 (Homo sapiens) (UniProt Q99828). The assay is described as follows: Primary qHTS for Identification of Calcium Integrin Binding Protein 1 (CIB1) Competitor (AID 1508620).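 Note: GST tagged CIB1 binding a fluorescein labelled alphaIIb integrin peptide tracer; top concentration of the series differs between compounds.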 To be noted: CIB1-GST / FITC-alphaIIb peptide fluorescence polarization; series mostly up to 57.7 µM. The gist of the method: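 Fluorescence polarization competition: CIB1-GST (1 uM final) preincubated with compound 15 min at room temperature, then FITC-labeled alphaIIb peptide (100 nM final) added for another 15 min. Polarization read at Ex 480/Em 540.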
Calcium and integrin-binding protein 1 (Homo sapiens), sequence (Q99828 whole entry, looked up): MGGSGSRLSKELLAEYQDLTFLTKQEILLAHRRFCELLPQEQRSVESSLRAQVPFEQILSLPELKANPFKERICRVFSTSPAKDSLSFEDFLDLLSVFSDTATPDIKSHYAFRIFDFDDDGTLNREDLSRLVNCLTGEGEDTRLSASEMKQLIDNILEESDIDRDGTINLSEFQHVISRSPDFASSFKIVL
In general terms: Quantitative high-throughput screening tests each substance at several concentrations.

A short description of assay [2]: Primary qHTS for inhibitors of nuclear receptor binding SET domain protein 2 (NSD2) in an isogenic RCH-ACV NSD2 p.E1099K mutant (9B) (AID 1645876). Note: nearly all actives have a fitted effect of over 70% in size. Note: potency is the fitted concentration of half-maximal effect. To be noted: RCH-ACV NSD2 E1099K (9B) viability, CellTiter-Glo, 72 h; series mostly up to 44.9 µM.
Assay [3] in a line: Primary qHTS for inhibitors of nuclear receptor binding SET domain protein 2 (NSD2) in an RCH-ACV wild type WT cells (2C) (AID 1645877). Note: nearly all actives have a fitted effect of over 70% in size. Note: potency is the fitted concentration of half-maximal effect. To be noted: RCH-ACV (leukaemia line) NSD2 WT (2C) viability, CellTiter-Glo, 72 h; series mostly up to 44.9 µM.

As to `CC1CCC23COC(=O)C2=CC(O)CC3C1(C)CCc1ccoc1` (configuration not stated), the Potency entry in assay [1], in assay [2] and in assay [3] was “inactive” in each case.

Regarding `CCC(C)C(=O)O[C@H]1C[C@](C)(O)[C@]23OC(C)(C)[C@H](C[C@H](OC(=O)c4ccccc4)[C@]2(COC(C)=O)[C@H]1OC(=O)C(C)CC)[C@H]3OC(C)=O` (some centres not stated), the Potency entry in assay [1], in assay [2] and in assay [3] was “inactive” throughout.

With `CC(C)C1CCC(CO)=CC1/C=C(\CO)C(=O)OCC1(O)CCC(C(C)C)C2C=C(C(=O)O)COC(=O)C21` (configuration not stated), the Potency result in assay [1], in assay [2] and in assay [3] was “inactive” in each case.

Regarding `CCC(C)/C=C(C)/C=C/C1=CC2=C(Cl)C(=O)C(C)(OC(C)=O)C(=O)C2=CN1C(CCC(=O)O)C(=O)O` (configuration not stated), the Potency result in assay [1], in assay [2] and in assay [3] was “inactive” each time.

Take `Cc1ncc(NC(=O)c2ccc(CN3CCN(C)CC3)c(C(F)(F)F)c2)cc1Nc1nccc(-c2cccnc2)n1`: the Potency result in assay [1] was “inactive”. The Potency in assay [2] was 7.28 µM (active) and 5.9 µM (active); in assay [3], 8.17 µM (active) and 5.9 µM (active).

As to `CCc1nn(CCO)c(CC)c1Oc1cc(C#N)cc(C#N)c1`, the Potency entry in assay [1], in assay [2] and in assay [3] was “inactive” in each case.

In the case of `C[C@@H]1CC2OC(=O)C3=C2C(CCC3O)[C@@]12C[C@@H](c1ccoc1)OC2=O` (some centres not stated), the Potency result in assay [1], in assay [2] and in assay [3] was “inactive” in each case.

On to `COC(=O)[C@H](O)[C@H]1C(C)(C)[C@H](OC(C)=O)[C@@]2(O)C(=O)[C@]1(C)C1CC[C@]3(C)C(CC(=O)O[C@H]3c3ccoc3)[C@]13O[C@@H]32` (some centres not stated), for which the Potency entry in assay [1], in assay [2] and in assay [3] was “inactive” in each case.

As to `CC(C)(O)/C=C/C(=O)[C@](C)(O)[C@H]1[C@H](O)C[C@@]2(C)[C@@H]3CC=C4[C@@H](C=C(O[C@@H]5O[C@H](CO)[C@@H](O)[C@H](O)[C@H]5O)C(=O)C4(C)C)[C@]3(C)C(=O)C[C@]12C`, the Potency entry in assay [1], in assay [2] and in assay [3] was “inactive” in each case.
